The whole screen tested about 290,000 compounds, of which about 11,000 (3.8%) were called active. The list comes from a sample in which actives are over-represented; it also holds similar structures and randomly drawn compounds. Unmarked numbers belong to inactive results.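 How the source made its calls: active means mean replicate inhibition above about 79%, with every replicate also reaching it (limit read from the data); inconclusive means only one of the two criteria met; inactive means mean below limit and not every replicate reaching it.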
Molecular target: FAD-linked sulfhydryl oxidase ALR (Homo sapiens) (UniProt P55789)
Sequence (P55789 whole entry, looked up): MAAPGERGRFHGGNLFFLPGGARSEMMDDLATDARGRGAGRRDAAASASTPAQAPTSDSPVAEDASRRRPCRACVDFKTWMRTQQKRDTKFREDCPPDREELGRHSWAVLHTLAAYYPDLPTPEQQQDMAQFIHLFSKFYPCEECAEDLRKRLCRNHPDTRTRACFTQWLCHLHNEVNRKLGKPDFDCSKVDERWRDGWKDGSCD
Assay: inhibitors of human ALR sulfhydryl oxidase, primary screen, biochemical, H2O2 detection, HRP-luminol luminescence, single point (AID 485317)
Settings: purified ALR, DTT oxidation, active compounds read high, concentration not given here

| Compound | inhibition |
| --- | --- |
| CCCC(=O)N(CCc1ccccc1)Cc1nc2ccccc2c(=O)[nH]1 | -7.51% |
| COc1cccc(C(=O)CC(=O)C(=O)Nc2ccc([N+](=O)[O-])cc2C)c1 | 7.39% |
| Cc1nc2nc(C)c(CCC(=O)N3CCN(c4ccccc4)CC3)c(C)n2n1 | 92.8% (active) |
| CCCc1cc(-c2n[nH]c(=S)n2CC)c2ccccc2n1 | -9.51% |
| Cc1nn(-c2ccccn2)c2c1C(c1ccncc1)C1=C(CC(C)(C)CC1=O)N2 (stereo not given) | 16% |
| CCN1CCN(Cc2nc3c(c(=O)n(C)c(=O)n3C)n2CC(=O)c2ccccc2)CC1 | 98.2% (active) |
| CCOc1cc(N2CCOCC2)c(OCC)cc1NC(=O)COc1cccc(Cl)c1 | -15.1% |
| CN1C(=O)c2cccc3c(N)ccc(c23)C1=O | -15.1% |
| Cc1cccc(CSc2nc3c(c(=O)n2C)SCC3)c1 | 99% (active) |
| CCn1c(CNS(=O)(=O)c2ccc(Cl)cc2)n[nH]c1=S | 21.4% |
| O=C(CN1C2=NCCN2c2ccccc21)c1cccs1 | 17.3% |
| CN(N)c1nc(N2CCCC2)nc(N2CCCC2)n1 | -6.99% |
| CC1O[C@@H](OC2C(O)C(C)O[C@H](OC(=O)[C@]34CCC(C)(C)C[C@H]3C3=CCC5[C@@]6(C)CC(O)C(O[C@@H]7OC(CO)C(O)[C@@H](O)[C@@H]7O)[C@@](C)(C(=O)O)C6CC[C@@]5(C)[C@]3(CO)CC4)C2O[C@H]2OC(C)[C@@H](O[C@@H]3OCC(O[C@@H]4OC(CO)C(O)[C@H](O)C4O)[C@@H](O)[C@@H]3O)[C@H](O)C2O)C(O)C(O)C1O (stereo not given in full) | 22.9% |
| N#C/C(=C\c1ccc(-c2cccc([N+](=O)[O-])c2)o1)C(=O)NCCN1CCOCC1 | -9.22% |
| CCN(CC(=O)Nc1ccc(OC)cc1)C(=O)c1ccc(=O)n(Cc2ccccc2)n1 | 0.415% |
| O=C(Cn1cnc2c(OCc3ccccc3)ncnc21)NCCCn1ccnc1 | -1.71% |
| CCN(CC(=O)Nc1c(F)cccc1F)C(=O)c1ccc(Sc2nncn2C)c([N+](=O)[O-])c1 | -9.3% |
| COc1ccc(OC)c(NC(=O)COC(=O)Cc2ccsc2)c1 | -0.814% |
| O=S1(=O)CC/C(=N\Nc2ccc(F)cc2)c2ccsc21 | 98.3% (active) |
| O=C(COC(=O)c1cccc(Cl)c1)NC(=O)NCc1ccccc1 | -1.07% |
| C[C@H](OC(=O)n1ccnc1)[C@@H]1O[C@@]2(C)CCC[C@@H]1O2 | 4.53% |
| CCn1c(SCc2ccccc2)nc2c(c1=O)SCC2 | 90.4% (active) |
| CCOc1ccc(C(=O)Nc2cc(Cl)ccc2-n2cncn2)cc1OC | -4.75% |
| COc1ccc2oc(C(=O)OCC(=O)N(CC(C)C)c3c(N)n(Cc4ccccc4)c(=O)[nH]c3=O)c(C)c2c1 | 7.4% |
| O=C(CCN1C(=O)C2CCCCC2C1=O)Nc1ccc(OC(F)F)cc1 (stereo not given) | -7.6% |
| COc1ccccc1-c1sc2ccccc2c1C#CC1(O)CCCCC1 | -3.52% |
| COc1ccc(C(=O)NC(Cc2ccc(OC(=O)c3ccc(OC)cc3)cc2)C(=O)O)cc1 (stereo not given) | 15.2% |
| Cc1[nH]n(-c2cccc(Cl)c2)c(=O)c1-c1ccc(Cl)cc1 | 32.9% |

| Compound | inhibition |
| --- | --- |
| O=C(Nc1nnc(-c2ccccc2)o1)c1cccc(S(=O)(=O)N2CCOCC2)c1 | 9.18% |
| O=C(O)Cc1ccc(NCc2ccccc2Cl)cc1 | 97.2% (active) |
| O=C(NNC(=O)c1ccco1)Nc1ccccc1 | 39.9% |
| CC(OC(=O)CNC(=O)c1ccco1)C(=O)Nc1ccc(Cl)cn1 (stereo not given) | -1.13% |
| CCC(=O)NNc1cc(=O)c2c(=O)n(C)c(=O)n(C)c2[nH]1 | -4.74% |
| S=C(Nc1ccc(Br)cc1Cl)NC1CCN(Cc2ccccc2)CC1 | -0.861% |
| O=C(NC(CC(=O)N1CCN(c2ccccc2)CC1)c1ccccc1)c1ccccc1Cl (stereo not given) | 22.4% |
| COc1ccc(-c2ccc(CCC(=O)O)n2-c2ccc(O)cc2)cc1 | 95.3% (active) |
| O=C(CSC1=Nc2ccccc2C2=NC(c3ccccc3)C(=O)N12)NCC1CCCO1 (stereo not given) | -17.3% |
| O=C(Nn1cnnc1)c1ccc([N+](=O)[O-])cc1 | -3.87% |
| Nc1ccc(-c2sc(N)nc2-c2ccccc2)cc1 | 99% (active) |
| CCNc1nc(NCC)nc(N/N=C/c2ccc(O)c(OC)c2)n1 | 99.1% (active) |
| COC(=O)c1cccc(NC(=O)CSc2nc(C)cc(=O)[nH]2)c1 | 98.5% (active) |
| Cc1cc(O)ccc1-c1cnc2ccccc2n1 | 58% |
| O=C(Nc1cccc(F)c1)c1cc(-c2ccco2)nc2ccccc12 | 5.76% |
| O=C(Nc1ccc(F)c([N+](=O)[O-])c1)C1CCCO1 (stereo not given) | -26.1% |
| CC(NS(=O)(=O)c1ccc(OCC(=O)N2CCCC2)cc1)c1ccccc1 (stereo not given) | -2.54% |
| COc1ccccc1C(=O)COC(=O)COc1ccc(C#N)cc1 | 10.4% |
| CCCCC(CC)CNC(=O)CCCCn1c(=O)[nH]c2ccsc2c1=O (stereo not given) | -6.66% |
| CC(C)=C1SC(N2CCN(c3cccc(C)c3)CC2)=NC1=O | 4.81% |
| O=C(CN1CCOCC1)Nc1cc(Cl)ccc1Cl | -11.6% |
| Cc1cc(C(=O)CCC(=O)NNC(=O)c2ccccc2O)c(C)s1 | 8.1% |
| O=C(CN1CCN(c2ccc(Cl)cc2)CC1)c1ccccc1 | 4.7% |
| C[C@H](NC(=O)c1ccccc1Cl)C(=O)OCC(=O)N1CCN(c2ccccc2)CC1 | 50.7% |
| COc1ccc(CNC(=O)CSc2n[nH]c(N)n2)cc1OC | 4.3% |
| Cc1nc(NNC(=O)c2ccccc2)cc(-c2ccccc2)n1 | 90.8% (active) |
| CSCC(NS(=O)(=O)c1ccc(C)cc1)C(=O)O (stereo not given) | 19.4% |

— PubChem BioAssay AID485317 (Broad Institute, 2010)
